Among the data in PubChem BioAssay (NCI) are growth values, retold here.

About 83,000 compounds went through this panel and 20% of them were active in at least one assay; those are over-represented in the sample as a whole.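 Plates (96-well) were seeded with cells, treated with compound at one concentration, and incubated for 48 hours before percent growth was determined.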 Unmarked numbers belong to inactive results. The source made the active and inactive calls. How the source made its calls: active means growth percent below 10; inactive means the rest.

The assay has as its system HL-60(TB) leukemia. Description: NCI-60 one-dose screen, 48 h (100 = growth as untreated, 0 = no growth, -100 = all killed). The following applies: 10 µM unless noted.
For the compound `CC(=O)c1nn(-c2ccccc2)/c(=N/N=Cc2cn(-c3ccccc3)nc2-c2cc3ccccc3oc2=O)s1`, the growth was 102%. To `Nc1cccc2c(=S)c3ccccc3[nH]c12` belongs 107%. On to `NC(=O)c1ccc[n+](CC(=O)N2CCN(c3cc4c(cc3F)c(=O)c(C(=O)O)cn4C3CC3)CC2)c1`, for which the growth was 106%. To `N=C(N)c1ccc(-c2ccc(-c3ccc(Cl)cc3)o2)nc1` belongs 110%.

Take `CCCCCCCCCCCCCCCCCCOc1cccc(CC(=O)OCC[N+](CC)(CC)CC)c1`: the growth is 9.38% (active). For `CNC(=O)c1c(NC(=O)c2ccc(C(C)C)cc2)sc2c(CN(C)C)c(O)ccc12`, the growth was 85.9%. Take `CCOC(=S)Sc1ccc([N+](=O)[O-])cc1[N+](=O)[O-]`: the growth is -25.6% (active). With `O=C(O)c1cc([N+](=O)[O-])ccc1Br` the figure was 105%; with `CCCCCCCCCCCCNC(=O)[C@H]1CSC(c2cc(Br)cs2)N1` (stereo not given in full), -36.9% (active); with `CCCCCCCCCCCCN1C(C)=CS/C1=C\C=C\c1scc(C)[n+]1CCCCCCCCCCCC`, -32.3% (active). With `CSc1nc2c(c(=O)[nH]1)C(c1ccc(Cl)cc1)C1=C(N2)/C(=C/c2ccc(Cl)cc2)CNC1` (stereo not given) the figure was 55.4%; with `CCN1C(=O)N(CC)C2C1NN=c1s/c(=C3\C(=O)N(CC(C)(C)C)c4ccccc43)c(=O)n12` (stereo not given), -26.1% (active); with `CCc1nnc(CNc2ccc(Cl)cc2)o1`, 92%. To `CN(c1ncccc1CNc1nc(Nc2ccc3c(c2)CC(=O)N3)ncc1C(F)(F)F)S(C)(=O)=O` belongs -40% (active); to `CCN1CCCC1CNC(=O)c1ncc(-c2ccc(C(F)(F)F)cc2)c(NC2CCCCCC2)n1` (stereo not given), 65.9%. `COc1cc(-c2nccc3[nH]c(-c4ccc5cc[nH]c5c4)nc23)cc(OC)c1OC`: the growth is -48.7% (active). To `O=C1/C(=C/c2ccccc2)Oc2ccc(O)c(I)c21` belongs 95.4%. With `CC(=O)NCCSC(=O)C(=O)SCCNC(C)=O` the figure was 83.6%. To `C=C1C(=O)O[C@H]2[C@H]1CC/C(Cn1cc(CNC(=O)Cc3cn(C(=O)c4ccc(Cl)cc4)c4ccc(OC)cc34)nn1)=C\CC[C@@]1(C)O[C@@H]21` belongs -53.4% (active); to `CN1CCN(Cc2ccc(NC(=O)c3cncc(C#Cc4cncn5ccnc45)c3)cc2C(F)(F)F)CC1`, 20.2%; to `CCc1ccc(C2=C/C(=C/c3ccccc3)C(=O)N2CCc2ccc(S(N)(=O)=O)cc2)cc1`, 100%. With `Cn1c2ccccc2c2c3c(c4c5cc(Br)ccc5n(C)c4c21)C(=O)N(O)C3=O`, the growth is -33.2% (active). With `COc1ccc2c(c1)cn1c3ccc(O)cc3[nH]c(=O)c21` the figure was -21.7% (active); with `ON=C(C1CCCCC1)C1CCCCC1`, 96.7%. To `Cc1scc2c1N(C(=O)CN1CCN(C)CC1)c1ccccc1NC2=O` belongs 121%; to `NC1CCC(Nc2nc(NCc3cc(Cl)ccc3O)c3ncn(C4CCCC4)c3n2)CC1` (stereo not given), -41.1% (active).

Regarding `CS(=O)(=O)Nc1cccc(-c2ccc3ncnc(Nc4cncc(Cl)c4)c3c2)c1`, the growth is 35.5%.

For the compound `CC(C)C[C@H](NC(=O)/C=C/Cn1ccc2ccccc2c1=O)B(O)O`, the growth was 24.2%.

With `COc1ccc2sc(N(Cc3cccnc3)C(=O)c3ccc(C#N)cc3)nc2c1`, the growth is 63.4%.

Turning to `Cc1ccc(=O)n(-c2ccc(Br)cc2F)c1`, the growth is 106%. Regarding `Cc1[nH]nc(C(N)=O)c1[N+](=O)[O-]`, the growth was 129%. As for `COc1ccccc1N1CCCCC1`, the growth was 101%. With `CCCC[n+]1c(/C=C\c2c(OC)cc(OC)cc2OC)ccc2ccccc21` the figure was -58.8% (active); with `Cn1c2ccccc2c2c3c(c4c5ccccc5[nH]c4c21)C(=O)N(N)C3=O`, 81.8%. Turning to `CCCn1c(=O)[nH]c(N)c([C@H]2c3ccccc3Oc3[nH]c(=O)n(CCC)c(=O)c32)c1=O`, the growth is 32.9%.

For `CC1(C)COB(OCC(C)(C)COB2OCC(C)(C)CO2)OC1`, the growth was 101%. To `COc1ccc(C(=S)N2CCN(c3cccc(Cl)c3)CC2)cc1` belongs 130%; to `CN1C(=O)/C(=C/c2ccc(C(=O)Nc3ncc(Cc4cc(Cl)ccc4Cl)s3)cc2)SC1=S`, 91%; to `CC(C)(C)n1cc(-c2ccnc(NCCCNS(=O)(=O)c3ccc(C(F)(F)F)cc3)c2)c(-c2cccc(O)c2)n1`, -24.5% (active).

Take `C=C(c1ccc(C(=O)NCCCn2ccnc2)cc1)c1cc2c(cc1C)C(C)(C)CCC2(C)C`: the growth is -47.5% (active).
